According to PubChem BioAssay:
The source made the active and inactive calls.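 Rule for the calls: active = mean duplicate potentiation above the buffer control mean plus 5 SD of buffer wells; inactive = the rest.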

Molecular target: Potassium voltage-gated channel subfamily KQT member 2 (Rattus norvegicus) (UniProt O88943)
Test: KCNQ2 thallium flux enhancement – KCNQ2-CHO-K1 cells, selectivity assay for KCNQ1 potentiator project (AID 493009);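 note: assay conditions were tuned for KCNQ1 rather than KCNQ2 modulators; signal is max minus min fluorescence divided by baseline after thallium stimulus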
Conditions: FluxOR thallium flux fluorescence, at 10 µM; active compounds read high, scaled: buffer 0, activator control 100

Chain of Potassium voltage-gated channel subfamily KQT member 2 (Rattus norvegicus) (O88943 whole entry, looked up): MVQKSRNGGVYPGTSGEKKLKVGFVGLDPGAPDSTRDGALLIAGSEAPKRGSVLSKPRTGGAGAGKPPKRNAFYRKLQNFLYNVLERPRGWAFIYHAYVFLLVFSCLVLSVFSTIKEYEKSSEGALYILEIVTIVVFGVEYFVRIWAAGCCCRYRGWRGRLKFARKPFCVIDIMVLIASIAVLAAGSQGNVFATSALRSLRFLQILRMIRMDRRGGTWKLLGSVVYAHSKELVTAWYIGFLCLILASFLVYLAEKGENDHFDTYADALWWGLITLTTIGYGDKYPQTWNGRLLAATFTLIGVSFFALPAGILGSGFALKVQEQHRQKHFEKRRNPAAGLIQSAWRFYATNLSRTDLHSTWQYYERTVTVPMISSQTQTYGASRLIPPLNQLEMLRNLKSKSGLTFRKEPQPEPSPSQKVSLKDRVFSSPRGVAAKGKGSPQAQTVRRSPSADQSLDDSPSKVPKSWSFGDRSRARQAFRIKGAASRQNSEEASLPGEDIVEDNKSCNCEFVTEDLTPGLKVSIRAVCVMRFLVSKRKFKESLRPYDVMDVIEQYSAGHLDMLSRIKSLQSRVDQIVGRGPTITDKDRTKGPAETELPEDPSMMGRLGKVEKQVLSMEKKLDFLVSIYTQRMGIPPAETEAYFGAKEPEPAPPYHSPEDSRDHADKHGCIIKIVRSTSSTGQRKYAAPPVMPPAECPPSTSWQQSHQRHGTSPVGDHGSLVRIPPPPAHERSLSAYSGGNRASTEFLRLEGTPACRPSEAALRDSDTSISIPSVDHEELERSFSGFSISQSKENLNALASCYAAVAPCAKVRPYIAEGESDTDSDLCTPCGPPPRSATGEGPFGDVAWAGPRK

outcome, inactive:
COC(=O)c1ccc(CNC(=O)c2ccc(COc3ccccc3)cc2)cc1, CCN(CC)c1ccc(Nc2cc3n(c(=O)n2)CCc2cc(OC)c(OC)cc2-3)cc1, CO/N=C/CC(=O)Nc1ccc(F)cc1F, COc1ccc(OCC(=O)NC(=S)Nc2ccc(N3CCOCC3)c(Cl)c2)cc1, CC(C(=O)O)n1c2ccccc2c2cn[nH]c(=O)c21 (stereo not given), Cc1onc(-c2ccccc2Cl)c1C(=O)Nc1ccccc1O, FC(F)(F)c1cc(N2CCNCC2)c2ccccc2n1, CNc1ccccc1C(=O)OC(C)C(=O)Nc1ccc(Cl)cn1 (stereo not given), COC(=O)c1cccc(NC(=O)CSc2nncn2-c2ccccn2)c1, Cc1cc(C(=O)N/N=C/c2cccs2)no1, COc1cc(/C=N/Nc2snc(SC)c2C#N)ccc1O, CCOC(=O)C(=Cc1cc(=O)c(OC)co1)C(=O)OCC, COC(=O)C1C(c2ccc(OC)c(OC)c2)NC(c2ccc(OC)c(OC)c2)C(C(=O)OC)S1(=O)=O (stereo not given), O=C(Cn1c(C(F)(F)F)nc2ccccc21)N=Nc1c(O)[nH]c2ccc(Br)cc12, CCCn1c(=S)[nH]c2ccc(C(F)(F)F)cc21, COc1ccc(CCN(C)C(=O)CSc2nnc(-c3ccco3)o2)cc1OC, Cc1ccc(C)c(S(=O)(=O)NCC(=O)N2CCCC2)c1, N#C/C(=C\c1ccc(-c2ccccc2Cl)o1)C(=O)Nc1nc2ccccc2s1, O=C(COC(=O)C12CC3CC(CC(C3)C1)C2)NCCCc1ccccc1, O=C(COc1ncnc2ccc(Br)cc12)Nc1ccc(N2CCOCC2)cc1, CCc1ccc(CNC(=O)CCn2nc(C)c3c(C)n(-c4ccccc4)nc3c2=O)cc1

potentiation, active:
O=C1N(Cc2ccc(F)cc2)CCN1c1ccc(F)cc1 144%, CC1Cc2ccccc2N1C(=S)NC(=O)c1cccc(Br)c1 (stereo not given) 576%, CCCN1C(=O)/C(=C/c2ccc(C)s2)NC1=S 412%, Cc1sc2ncnc(SCC(=O)NC(=O)c3cccn3C)c2c1C 201%, COc1ccc(C(=O)NC(=S)N(Cc2ccccc2)Cc2ccccc2)cc1 436%, O=C(NC(=S)Nc1ccc(C(F)(F)F)cc1)c1csnn1 555%, N#CC(c1ccc(Cl)cc1)c1ccc2c(C(F)(F)F)cc(C(F)(F)F)nc2n1 (stereo not given) 407%, CNC(=S)Nc1sc2c(c1C(=O)OC)CCC2 287%, CC(NC(=S)NC(=O)c1ccccc1Br)c1ccccc1 (stereo not given) 184%, Cc1cccc(-c2n[nH]c(=S)n2/N=C/c2cccs2)c1 149%, CCCSC(=S)c1c(C)[nH]n(-c2ccccc2)c1=O 432%, C=CCN(c1ccccc1)S(=O)(=O)c1cccc(C(=O)Nc2cccc(C)n2)c1 358%, COc1ccccc1C(=O)NNC(=O)C(=O)NC(C)(C)C 246%, S=c1nc(C2CCCCC2)[nH]c2ccccc12 160%, NC(=O)COC(=O)c1ccccc1Nc1ccc(SC(F)F)cc1 147%, CC1(c2ccccc2)CC(C)(C)N2C(=O)/C(=C3\SC(=S)NC3=O)c3cccc1c32 (stereo not given) 520%, CC(C)CC(=O)NC(=S)Nc1nc(-c2ccccc2)cs1 316%, C=CCN(CC=C)C(=S)NC(=O)c1ccc(OC)cc1 162%, CCCCn1c(N)c(C(=S)NC(=O)CC(C)(C)C)c(=O)n(C)c1=O 148%
